Results reported in PubChem BioAssay.
Active and inactive are the calls of the source.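 How the source made its calls: active means normalized viability below 100% at a tested concentration; inactive means the rest.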

Experiment: drug combination growth inhibition, ovarian cancer – cell-based, oncology-focused library, rucaparib conditional, profiling panel (AID 1508598)
Details: patient-derived ovarian cancer cells, CellTiter-Glo viability, 144 h; at 0.313 µM; OCI-C5x cells; without rucaparib; hits give low values
For `C/C(=C\c1csc(C)n1)[C@H]1C[C@@H]2O[C@]2(C)CCC[C@H](C)[C@H](O)[C@@H](C)C(=O)C(C)(C)[C@H](O)CC(=O)O1`, the viability was 35.3% (active). In the case of `CC(C)[C@@]12O[C@@H]1[C@@H]1O[C@]13[C@]1(O[C@@H]1C[C@@H]1C4=C(CC[C@@]13C)C(=O)OC4)[C@@H]2O`, the viability is reported as 10.5% (active). For `C/C(=C\c1csc(C)n1)[C@H]1C[C@@H]2O[C@@H]2CCC[C@H](C)[C@H](O)[C@@H](C)C(=O)C(C)(C)[C@H](O)CC(=O)O1`, the viability was 24% (active).

Same assay, conditions: patient-derived ovarian cancer cells, CellTiter-Glo viability, 144 h; at 0.313 µM; OCI-P5x cells; with rucaparib 20 µM; hits give low values; 100% = cells with rucaparib alone
With `C/C(=C\c1csc(C)n1)[C@H]1C[C@@H]2O[C@]2(C)CCC[C@H](C)[C@H](O)[C@@H](C)C(=O)C(C)(C)[C@H](O)CC(=O)O1` the viability was 44.8% (active). With `CC(C)[C@@]12O[C@@H]1[C@@H]1O[C@]13[C@]1(O[C@@H]1C[C@@H]1C4=C(CC[C@@]13C)C(=O)OC4)[C@@H]2O` the viability was 12.1% (active). With `C/C(=C\c1csc(C)n1)[C@H]1C[C@@H]2O[C@@H]2CCC[C@H](C)[C@H](O)[C@@H](C)C(=O)C(C)(C)[C@H](O)CC(=O)O1` the viability was 46.5% (active).

Same assay, conditions: patient-derived ovarian cancer cells, CellTiter-Glo viability, 144 h; at 0.313 µM; OCI-P5x cells; without rucaparib; hits give low values
In the case of `C/C(=C\c1csc(C)n1)[C@H]1C[C@@H]2O[C@]2(C)CCC[C@H](C)[C@H](O)[C@@H](C)C(=O)C(C)(C)[C@H](O)CC(=O)O1`, the viability is reported as 15.9% (active). For `CC(C)[C@@]12O[C@@H]1[C@@H]1O[C@]13[C@]1(O[C@@H]1C[C@@H]1C4=C(CC[C@@]13C)C(=O)OC4)[C@@H]2O`, the viability was 8.22% (active). In the case of `C/C(=C\c1csc(C)n1)[C@H]1C[C@@H]2O[C@@H]2CCC[C@H](C)[C@H](O)[C@@H](C)C(=O)C(C)(C)[C@H](O)CC(=O)O1`, the viability is reported as 15.9% (active).

Same assay, conditions: patient-derived ovarian cancer cells, CellTiter-Glo viability, 144 h; at 1.25 µM; OCI-C5x cells; with rucaparib 10 µM; hits give low values; 100% = cells with rucaparib alone
For `C/C(=C\c1csc(C)n1)[C@H]1C[C@@H]2O[C@]2(C)CCC[C@H](C)[C@H](O)[C@@H](C)C(=O)C(C)(C)[C@H](O)CC(=O)O1`, the viability was 45.2% (active). In the case of `CC(C)[C@@]12O[C@@H]1[C@@H]1O[C@]13[C@]1(O[C@@H]1C[C@@H]1C4=C(CC[C@@]13C)C(=O)OC4)[C@@H]2O`, the viability is reported as 9.48% (active). In the case of `C/C(=C\c1csc(C)n1)[C@H]1C[C@@H]2O[C@@H]2CCC[C@H](C)[C@H](O)[C@@H](C)C(=O)C(C)(C)[C@H](O)CC(=O)O1`, the viability is reported as 25.2% (active).

Same assay, conditions: patient-derived ovarian cancer cells, CellTiter-Glo viability, 144 h; at 1.25 µM; OCI-C5x cells; without rucaparib; hits give low values
For `C/C(=C\c1csc(C)n1)[C@H]1C[C@@H]2O[C@]2(C)CCC[C@H](C)[C@H](O)[C@@H](C)C(=O)C(C)(C)[C@H](O)CC(=O)O1`, the viability was 38.5% (active). For `CC(C)[C@@]12O[C@@H]1[C@@H]1O[C@]13[C@]1(O[C@@H]1C[C@@H]1C4=C(CC[C@@]13C)C(=O)OC4)[C@@H]2O`, the viability was 10% (active). In the case of `C/C(=C\c1csc(C)n1)[C@H]1C[C@@H]2O[C@@H]2CCC[C@H](C)[C@H](O)[C@@H](C)C(=O)C(C)(C)[C@H](O)CC(=O)O1`, the viability is reported as 24.3% (active).

Same assay, conditions: patient-derived ovarian cancer cells, CellTiter-Glo viability, 144 h; at 1.25 µM; OCI-P5x cells; with rucaparib 20 µM; hits give low values; 100% = cells with rucaparib alone
With `C/C(=C\c1csc(C)n1)[C@H]1C[C@@H]2O[C@]2(C)CCC[C@H](C)[C@H](O)[C@@H](C)C(=O)C(C)(C)[C@H](O)CC(=O)O1` the viability was 39.6% (active). With `CC(C)[C@@]12O[C@@H]1[C@@H]1O[C@]13[C@]1(O[C@@H]1C[C@@H]1C4=C(CC[C@@]13C)C(=O)OC4)[C@@H]2O` the viability was 9.34% (active). In the case of `C/C(=C\c1csc(C)n1)[C@H]1C[C@@H]2O[C@@H]2CCC[C@H](C)[C@H](O)[C@@H](C)C(=O)C(C)(C)[C@H](O)CC(=O)O1`, the viability is reported as 46.3% (active).

Same assay, conditions: patient-derived ovarian cancer cells, CellTiter-Glo viability, 144 h; at 1.25 µM; OCI-P5x cells; without rucaparib; hits give low values
With `C/C(=C\c1csc(C)n1)[C@H]1C[C@@H]2O[C@]2(C)CCC[C@H](C)[C@H](O)[C@@H](C)C(=O)C(C)(C)[C@H](O)CC(=O)O1` the viability was 16.1% (active). For `CC(C)[C@@]12O[C@@H]1[C@@H]1O[C@]13[C@]1(O[C@@H]1C[C@@H]1C4=C(CC[C@@]13C)C(=O)OC4)[C@@H]2O`, the viability was 8.5% (active). For `C/C(=C\c1csc(C)n1)[C@H]1C[C@@H]2O[C@@H]2CCC[C@H](C)[C@H](O)[C@@H](C)C(=O)C(C)(C)[C@H](O)CC(=O)O1`, the viability was 14.6% (active).

Same assay, conditions: patient-derived ovarian cancer cells, CellTiter-Glo viability, 144 h; at 5 µM; OCI-C5x cells; with rucaparib 10 µM; hits give low values; 100% = cells with rucaparib alone
With `C/C(=C\c1csc(C)n1)[C@H]1C[C@@H]2O[C@]2(C)CCC[C@H](C)[C@H](O)[C@@H](C)C(=O)C(C)(C)[C@H](O)CC(=O)O1` the viability was 45.4% (active). For `CC(C)[C@@]12O[C@@H]1[C@@H]1O[C@]13[C@]1(O[C@@H]1C[C@@H]1C4=C(CC[C@@]13C)C(=O)OC4)[C@@H]2O`, the viability was 9.2% (active). In the case of `C/C(=C\c1csc(C)n1)[C@H]1C[C@@H]2O[C@@H]2CCC[C@H](C)[C@H](O)[C@@H](C)C(=O)C(C)(C)[C@H](O)CC(=O)O1`, the viability is reported as 52.3% (active).

Same assay, conditions: patient-derived ovarian cancer cells, CellTiter-Glo viability, 144 h; at 5 µM; OCI-C5x cells; without rucaparib; hits give low values
With `C/C(=C\c1csc(C)n1)[C@H]1C[C@@H]2O[C@]2(C)CCC[C@H](C)[C@H](O)[C@@H](C)C(=O)C(C)(C)[C@H](O)CC(=O)O1` the viability was 40.3% (active). With `CC(C)[C@@]12O[C@@H]1[C@@H]1O[C@]13[C@]1(O[C@@H]1C[C@@H]1C4=C(CC[C@@]13C)C(=O)OC4)[C@@H]2O` the viability was 8.72% (active). For `C/C(=C\c1csc(C)n1)[C@H]1C[C@@H]2O[C@@H]2CCC[C@H](C)[C@H](O)[C@@H](C)C(=O)C(C)(C)[C@H](O)CC(=O)O1`, the viability was 41.6% (active).
